Results published in PubChem BioAssay (NCATS).
Values joined by “and” are separate entries in the source; they are usually repeats but may differ in a detail not shown here. Equal values may be shown once. Results filed as inconclusive are left out. Where a call stands in place of a potency, no number is given. Active and inactive are the calls of the source. Unless noted, calls come from the whole dose curve; as a rule, active = well fitted curve in the direction sought with a large enough effect; inconclusive = small, poorly fitted or top-dose-only effect, or another doubt; inactive = no such curve, though single readings can be large; an effect the other way counts as inactive or inconclusive.

Columns and labels:
[1] = Confirmatory screen GU Rhodamine qHTS for Zika virus inhibitors qHTS (AID 1347157); note: nearly all actives have a fitted effect of over 70% in size; note: potency is the fitted concentration of half-maximal effect
Summary of the method: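 Enzyme 25 nM in Tris-HCl pH 8.0 + 0.01% Tween 20; compounds up to 114 microM, 15 min RT dark; + Rhod110 substrate 1.5 microM; read t0 and 15 min; delta fluorescence → % inhibition → 4-parameter Hill fit.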

[2] = biological target: Glucocorticoid receptor (Homo sapiens) (UniProt P04150); experiment: GR-EFC Redistribution (AID 451; calls by dose curve; note: potency is the fitted concentration of half-maximal effect); details: CHO-K1 GR-EFC translocation, beta-gal luminescence, 2 h
Summary of the method: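 CHO-K1 cells stably expressing nuclear-localized β-gal enzyme acceptor and GR fused C-terminally to the enzyme donor fragment; ligand-driven nuclear translocation restores β-gal by complementation. Compounds titrated up to 46 uM final, 2 h at 37 °C; luminescence read.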

[3] = biological target: Ubiquitin carboxyl-terminal hydrolase 1 (Homo sapiens) (UniProt O94782); experiment: Inhibitors of USP1/UAF1: Pilot qHTS (AID 504865); note: nearly all actives have a fitted effect of over 35% in size; note: potency is the fitted concentration of half-maximal effect;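 for activity change, negative = inhibition: rhodamine fluorescence freed from ubiquitin-rhodamine substrate followed over time; top concentration of the series differs between compounds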
Summary of the method: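 Kinetic fluorescence assay: 1nM USP1/UAF1, 15 min compound preincubation, then 150nM Ub-Rho; 480/540 nm.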

[4] = biological target: DNA dC->dU-editing enzyme APOBEC-3G (Homo sapiens) (UniProt Q9HC16); experiment: qHTS for inhibitors of Vif-A3G interactions: Validation (AID 588379)
Summary of the method: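 Yellow fluorescence (Ex 488, Em 500-530) of Vif-coexpressing HeLa A3G-eYFP cells, scanned by Acumen cytometer, reports blocked A3G degradation. Cells plated at 700/well overnight at 37 deg C before compound addition, then a further overnight compound incubation at 37 deg C.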

[5] = system: Zika virus NS2B-NS3 protease; experiment: Primary screen GU AMC qHTS for Zika virus inhibitors (AID 1347154); note: nearly all actives have a fitted effect of over 70% in size; note: potency is the fitted concentration of half-maximal effect
Summary of the method: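 Unlinked Zika NS2B hydrophilic domain/NS3 protease domain noncovalent complex (25 nM final) in 10 mM Tris-HCl pH 8.0, 0.01% Tween 20, with AMC peptide substrate. Fluorescence (ex 340, em 450 nm) change over 15 min, room temperature; percent inhibition fitted to 4-parameter Hill equation.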

[6] = ZIKV-mCherry secondary qHTS for Zika virus inhibitors (AID 1347158); note: top concentration of the series differs between compounds
Summary of the method: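 Read-out is percent infection: mCherry-positive Vero cells (nuclear-proximal intensity >450 RFU, 3 SD above negative controls) counted by high-content imaging of Hoechst-stained, PFA-fixed wells after 48-72 h with ZIKV-mCherry at MOI 1 and compound.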

[7] = Confirmatory screen NINDS Rhodamine qHTS for Zika virus inhibitors (AID 1347161); note: nearly all actives have a fitted effect of over 60% in size; note: potency is the fitted concentration of half-maximal effect;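 for activity change, negative = inhibition: purified Zika NS2B-NS3 protease with linked NS2B cofactor domain and Rhodamine110 peptide substrate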
Summary of the method: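 Enzyme (25 nM, linked NS2B-NS3) was preincubated 15 min with compound in 10 mM Tris-HCl pH 8.0, 0.01% Tween 20. Rhodamine110 substrate (1.5 microM) was then added and fluorescence read at start and after 15 min.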

[8] = Tertiary RLuc qRT-PCR qHTS assay for Zika virus inhibitors (AID 1347169); note: top concentration of the series differs between compounds; nearly all actives have a fitted effect of over 55% in size
Summary of the method: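 Orthogonal cell-based infection assay using recombinant ZIKV-RLuc (Cambodian) in Vero cells; compound added prior to virus at MOI 1-2. Incubation lasts 48-72 hrs at 37 degrees C before live-cell Renilla substrate is added and luminescence measured.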

[9] = system: Zika virus NS2B-NS3 protease (linked); experiment: 384 well plate NINDS AMC confirmatory qHTS for Zika virus inhibitors (AID 1347163); note: nearly all actives have a fitted effect of over 50% in size; note: potency is the fitted concentration of half-maximal effect;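 for activity change, negative = inhibition: linked protease at 5 30 or 60 nM final depending on run; fluorescence of AMC released from Ac-VKTGKR-AMC peptide cleaved by the protease; top concentration of the series differs between compounds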
Summary of the method: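 Enzyme (5, 30 or 60 nM final) first met test compounds for ~15 min. The AMC-tagged peptide Ac-VKTGKR-AMC followed at 30 microM. Fluorescence was then recorded at 25 min and scaled against no-enzyme and no-inhibitor wells.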

[10] = system: Zika virus NS2B-NS3 protease (linked construct); experiment: 384 well plate NINDS Rhodamine confirmatory qHTS for Zika virus inhibitors (AID 1347164); note: nearly all actives have a fitted effect of over 65% in size; note: potency is the fitted concentration of half-maximal effect; for activity change, negative = inhibition: top concentration of the series differs between compounds
Summary of the method: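 Compounds are incubated about 15 minutes with linked protease (5, 30 or 60 nM final). Rhodamine 110-tagged Ac-LKRR substrate (10 microM final) is added and fluorescence measured after 25 minutes.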

[11] = qHTS Assay for Lipid Storage Modulators (AID 1519; calls by dose curve); details: Drosophila S3 cells, BODIPY lipid droplet/cell ratio, laser cytometry, cells loaded with oleic acid; for activity change, negative = inhibition: at 57.5 µM (top of the series)
Summary of the method: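 Cells seeded at 5,000 per well were treated with compounds over a concentration series and loaded with oleic acid (400 uM, as added). Lipid droplet fluorescence (488 nm excitation, 500-530 nm channel) was read by laser-scanning cytometry and normalized to 20 uM Triacsin C.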

[12] = measured here: cell count channel max response
[13] = measured here: lipid channel max response

Sequence of Glucocorticoid receptor (Homo sapiens) (P04150 whole entry, looked up, the tested form may be a part): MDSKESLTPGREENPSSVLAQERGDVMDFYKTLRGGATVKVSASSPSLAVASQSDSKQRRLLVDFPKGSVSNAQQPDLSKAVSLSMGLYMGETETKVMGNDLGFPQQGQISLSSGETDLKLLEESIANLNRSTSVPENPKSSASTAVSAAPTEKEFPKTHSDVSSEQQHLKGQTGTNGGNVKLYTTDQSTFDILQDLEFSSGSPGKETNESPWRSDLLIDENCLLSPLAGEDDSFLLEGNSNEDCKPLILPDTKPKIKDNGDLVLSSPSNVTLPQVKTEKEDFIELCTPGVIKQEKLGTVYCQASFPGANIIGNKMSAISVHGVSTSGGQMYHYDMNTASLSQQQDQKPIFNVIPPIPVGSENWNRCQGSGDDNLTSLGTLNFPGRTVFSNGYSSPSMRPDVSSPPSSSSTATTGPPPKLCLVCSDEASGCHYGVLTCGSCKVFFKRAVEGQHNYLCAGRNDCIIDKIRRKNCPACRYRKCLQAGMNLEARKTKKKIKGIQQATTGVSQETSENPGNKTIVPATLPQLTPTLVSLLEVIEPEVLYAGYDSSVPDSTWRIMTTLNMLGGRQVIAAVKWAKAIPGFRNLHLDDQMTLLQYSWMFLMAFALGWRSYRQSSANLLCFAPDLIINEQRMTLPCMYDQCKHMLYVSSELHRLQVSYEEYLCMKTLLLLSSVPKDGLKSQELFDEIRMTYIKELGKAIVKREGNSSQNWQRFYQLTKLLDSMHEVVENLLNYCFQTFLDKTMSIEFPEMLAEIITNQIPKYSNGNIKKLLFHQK
Sequence of DNA dC->dU-editing enzyme APOBEC-3G (Homo sapiens) (Q9HC16 whole entry, looked up): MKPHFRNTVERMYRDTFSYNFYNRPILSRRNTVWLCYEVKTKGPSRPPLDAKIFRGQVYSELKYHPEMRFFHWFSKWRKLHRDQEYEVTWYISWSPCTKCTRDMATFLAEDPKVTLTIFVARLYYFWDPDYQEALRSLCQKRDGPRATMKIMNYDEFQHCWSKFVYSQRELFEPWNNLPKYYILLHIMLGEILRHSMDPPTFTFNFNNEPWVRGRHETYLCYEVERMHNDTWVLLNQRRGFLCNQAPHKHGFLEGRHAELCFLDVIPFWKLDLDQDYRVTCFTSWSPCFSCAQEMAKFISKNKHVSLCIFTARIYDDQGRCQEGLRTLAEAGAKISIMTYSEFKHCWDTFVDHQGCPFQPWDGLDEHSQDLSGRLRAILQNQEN
Sequence of Ubiquitin carboxyl-terminal hydrolase 1 (Homo sapiens) (O94782 whole entry, looked up): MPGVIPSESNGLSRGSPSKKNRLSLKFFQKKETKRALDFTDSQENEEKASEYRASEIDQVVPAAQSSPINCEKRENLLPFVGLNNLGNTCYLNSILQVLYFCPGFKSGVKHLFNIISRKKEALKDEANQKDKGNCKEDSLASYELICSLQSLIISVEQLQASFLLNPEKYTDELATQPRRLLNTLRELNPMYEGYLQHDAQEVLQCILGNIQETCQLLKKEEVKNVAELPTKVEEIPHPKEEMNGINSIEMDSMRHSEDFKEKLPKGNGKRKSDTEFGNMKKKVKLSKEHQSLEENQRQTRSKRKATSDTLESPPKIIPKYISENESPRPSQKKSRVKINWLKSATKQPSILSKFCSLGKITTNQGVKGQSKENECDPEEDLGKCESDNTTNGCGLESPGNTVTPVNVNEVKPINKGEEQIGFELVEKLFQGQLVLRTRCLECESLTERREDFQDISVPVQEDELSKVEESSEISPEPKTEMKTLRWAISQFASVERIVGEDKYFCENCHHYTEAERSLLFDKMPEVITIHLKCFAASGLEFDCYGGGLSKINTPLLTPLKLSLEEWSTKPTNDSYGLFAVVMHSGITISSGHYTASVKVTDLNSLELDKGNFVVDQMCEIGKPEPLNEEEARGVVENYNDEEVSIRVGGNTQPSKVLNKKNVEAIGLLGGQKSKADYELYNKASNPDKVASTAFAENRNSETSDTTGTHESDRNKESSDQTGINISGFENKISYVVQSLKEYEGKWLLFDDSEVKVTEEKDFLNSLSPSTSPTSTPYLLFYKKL

SMILES: CC(C)(C)c1ccc(C(=O)Nc2ccc(C(=O)OCc3cc(=O)n4ccsc4n3)cc2)cc1
- Potency [1]: inactive

SMILES: N[C@H](C(=O)O)[C@@H]1[C@@H](C(=O)O)C1(F)F
- Potency [2]: > 46 µM (inactive)
- Potency [3]: inactive
- Potency [4]: inactive
- Potency [5]: inactive

SMILES: COc1ccc2c(c1)Oc1nc(-c3ccc(C)s3)nc(SCC(=O)Nc3cccc(C(=O)O)c3)c1C2
- Potency [1]: 5.01 µM (active)
- Potency [6]: inactive
- Potency [7]: 5.62 µM (active)
- Potency [8]: inactive

SMILES: CC(C)N=C(N)N=C(N)Nc1ccc(Cl)cc1
- Potency [5]: inactive

SMILES: Cc1c(C(=O)NN2CCCCC2)nn(-c2ccc(Cl)cc2Cl)c1-c1ccc(I)cc1
- Potency [3]: inactive
- Potency [4]: inactive
- Potency [5]: inactive

SMILES: CC(C)c1ccc(NC(=O)c2ccc3c(O)c(S(=O)(=O)c4ccccc4)c(=O)[nH]c3c2)cc1
- Potency [1]: 17.8 µM (active)
- Potency [6]: inactive
- Potency [7]: 3.98 µM (active)
- Potency [9]: 282 µM (active)
- Potency [10]: 28.2 µM (active)

SMILES: COc1cc2c(cc1OC)-c1cc3nc4ccccc4nc3n1C(C)(C)C2
- Potency [2]: > 46 µM (inactive)
- Potency [4]: inactive
- Potency [5]: inactive

SMILES: O=C(OC1Cc2c(O)cc(O)cc2OC1c1cc(O)c(=O)c2c(O)c(O)cc(C3Oc4cc(O)cc(O)c4CC3OC(=O)c3cc(O)c(O)c(O)c3)c2c1)c1cc(O)c(O)c(O)c1 (centres undefined)
- activity change, negative = inhibition [11]: 15% (inactive)
- max response [11, 12]: -10.5%
- max response [11, 13]: 7.68%
- Potency [1]: 5.01 µM (active)
- Potency [6]: inactive
- Potency [7]: 11.2 µM (active)
- Potency [9]: 2.24 µM (active)
- Potency [10]: inactive

SMILES: CNc1ncnc2c1ncn2[C@H]1C[C@H](OP(=O)(O)O)[C@H](COP(=O)(O)O)O1
- Potency [2]: > 46 µM (inactive)
- Potency [3]: inactive
- Potency [4]: inactive
- Potency [5]: inactive

SMILES: C[C@@H]1CNCCN1S(=O)(=O)c1cccc2cnccc12
- Potency [2]: > 46 µM (inactive)
- Potency [4]: inactive
- Potency [5]: inactive

SMILES: CC(C)Oc1cccc(-n2c(CCc3c[nH]c4ccc(Br)cc34)nc3ccccc3c2=O)c1
- Potency [4]: inactive
- Potency [5]: inactive

SMILES: O=C(O)COc1cccc(-c2ocnc2-c2nc(-c3ccccc3)c(-c3ccccc3)o2)c1
- Potency [2]: > 46 µM (inactive)
- Potency [3]: 39.8 µM (active)
- Potency [4]: inactive
- Potency [5]: inactive

SMILES: COc1ccccc1CC(=N)N1C[C@@H]2C(=O)CCC(c3ccccc3)(c3ccccc3)[C@@H]2C1
- Potency [4]: inactive
- Potency [5]: inactive

SMILES: O=C(/C=C\c1ccc(O)c(O)c1)O[C@@H](Cc1ccc(O)c(O)c1)C(=O)O
- Potency [2]: > 46 µM (inactive)
- Potency [4]: inactive
- Potency [5]: 4.74 µM (active)

SMILES: Cc1c(C2CCN(CCc3ccccc3)CC2)noc1-c1ccc(Cl)cc1
- Potency [2]: > 46 µM (inactive)
- Potency [4]: inactive
- Potency [5]: inactive

SMILES: CC(C)c1ccc(Nc2sc(C(=O)c3ccccc3)c(N)c2S(=O)(=O)c2ccccc2)cc1
- Potency [1]: inactive
- Potency [7]: inactive
- Potency [8]: inactive

SMILES: O=C(Nc1cccc(C(=O)OCc2cc(=O)n3c4c(sc3n2)CCCC4)c1)c1cccc(Cl)c1
- Potency [1]: inactive
- Potency [8]: inactive

SMILES: CCOC(=O)c1ccc(N2C(=O)c3n[nH]c(-c4cccs4)c3C2c2ccc(C(C)(C)C)cc2)cc1 (centres undefined)
- Potency [1]: 20 µM (active)
- Potency [7]: 15.8 µM (active)
- Potency [9]: inactive

SMILES: CCOC(=O)c1ccccc1NC(=O)CSc1ccc(-c2sc(-c3ccccc3)nc2C)nn1
- Potency [1]: inactive
- Potency [7]: inactive
- Potency [8]: inactive

SMILES: COc1ccc(OC)c(Nc2sc(C(=O)c3ccccc3)c(N)c2S(=O)(=O)c2ccccc2)c1
- Potency [1]: inactive
- Potency [7]: inactive
- Potency [8]: inactive

SMILES: O=C(Nc1ccccc1C(=O)OCc1cc(=O)n2c3c(sc2n1)CCCC3)c1ccc(Cl)cc1
- Potency [1]: inactive
- Potency [8]: inactive

SMILES: O=C1c2ccc(O)c(O)c2C(=O)c2c(O)ccc(O)c21
- Potency [3]: 79.4 µM (active)
- Potency [1]: 12.6 µM (active)
- Potency [7]: 5.62 µM (active)
- Potency [9]: 31.6 µM (active)
- Potency [10]: inactive

SMILES: O=C(O)c1ccccc1-c1c2cc(I)c(=O)c(I)c-2oc2c(I)c(O)c(I)cc12
- Potency [1]: 14.1 µM (active)
- Potency [7]: 3.16 µM (active)
- Potency [9]: 56.2 µM (active)
- Potency [10]: inactive
- Potency [8]: inactive

SMILES: Cc1c(C2(c3cc(C(C)C)c(O)c(Br)c3C)OS(=O)(=O)c3ccccc32)cc(C(C)C)c(O)c1Br
- Potency [1]: 5.01 µM (active)
- Potency [9]: 126 µM (active)
- Potency [10]: 17.8 µM (active)

SMILES: N#C/C(=C\c1ccc(-c2cc(Cl)ccc2Cl)o1)C(=O)Nc1ccccc1C(=O)O
- Potency [1]: 3.16 µM (active)
- Potency [7]: 6.31 µM (active)
- Potency [9]: 20 µM (active)
- Potency [8]: inactive

SMILES: Nc1c(N=Nc2ccc([N+](=O)[O-])cc2)c(S(=O)(=O)O)cc2cc(S(=O)(=O)O)c(/C=C/c3ccccc3)c(O)c12
- Potency [1]: 3.16 µM (active)
- Potency [9]: 79.4 µM (active)
- Potency [10]: 14.1 µM (active)

SMILES: CC(C)c1nn2c(=O)cc(COC(=O)c3ccccc3NC(=O)c3cccc(Cl)c3)nc2s1
- Potency [1]: inactive
- Potency [7]: inactive
- Potency [8]: inactive

SMILES: O=C(Nc1cc(C(=O)Nc2ccc(S(=O)(=O)O)cc2S(=O)(=O)O)cc(C(=O)Nc2ccc(S(=O)(=O)O)cc2S(=O)(=O)O)c1)Nc1cc(C(=O)Nc2ccc(S(=O)(=O)O)cc2S(=O)(=O)O)cc(C(=O)Nc2ccc(S(=O)(=O)O)cc2S(=O)(=O)O)c1
- Potency [2]: > 46 µM (inactive)
- activity change, negative = inhibition [11]: 10.5% (inactive)
- max response [11, 12]: -19.5%
- max response [11, 13]: -13.3%
- Potency [3]: 1 µM (active)
- Potency [4]: inactive
- Potency [1]: 2.24 µM (active) and 4.47 µM (active)
- Potency [9]: 8.91 µM (active) and 7.08 µM (active)
- Potency [10]: 3.55 µM (active) and 3.16 µM (active)
- Potency [8]: inactive

SMILES: Cc1ccc(NC(=O)c2ccc3c(O)c(S(=O)(=O)c4ccccc4)c(=O)[nH]c3c2)cc1Cl
- Potency [1]: 8.91 µM (active)
- Potency [7]: 6.31 µM (active)
- Potency [9]: 282 µM (active)
- Potency [10]: 44.7 µM (active)
- Potency [8]: inactive
